Test results published in PubChem BioAssay (NCATS).
Records with an inconclusive call do not appear. Active and inactive are the calls of the source. Unless noted, calls come from the whole dose curve; as a rule, active = well fitted curve in the direction sought with a large enough effect; inconclusive = small, poorly fitted or top-dose-only effect, or another doubt; inactive = no such curve, though single readings can be large; an effect the other way counts as inactive or inconclusive.

How the values were obtained:
[1] = target: Nicotinamide N-methyltransferase (Homo sapiens) (UniProt P40261); assay: Confirmatory Screen for Target Class Profiling of Small Molecule Inhibitors of Methyltransferases (AID 1745852); settings: MTase-Glo luminescence, SAH detection, recombinant enzyme; measured here: NNMT max response; stronger effect = lower value
Nicotinamide N-methyltransferase (Homo sapiens), sequence (P40261 whole entry, looked up): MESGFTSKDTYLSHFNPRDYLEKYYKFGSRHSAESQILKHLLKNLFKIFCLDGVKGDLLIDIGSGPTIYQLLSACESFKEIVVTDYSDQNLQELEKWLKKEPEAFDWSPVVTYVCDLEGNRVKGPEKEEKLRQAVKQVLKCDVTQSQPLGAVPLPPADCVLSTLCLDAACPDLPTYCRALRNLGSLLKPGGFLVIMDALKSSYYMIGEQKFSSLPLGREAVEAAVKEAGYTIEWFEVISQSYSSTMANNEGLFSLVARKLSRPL

[2] = target: Phenylethanolamine N-methyltransferase (Homo sapiens) (UniProt P11086); assay: as above; settings: MTase-Glo luminescence, SAH detection, recombinant enzyme; measured here: PNMT max response; stronger effect = lower value
Phenylethanolamine N-methyltransferase (Homo sapiens), sequence (P11086 whole entry, looked up): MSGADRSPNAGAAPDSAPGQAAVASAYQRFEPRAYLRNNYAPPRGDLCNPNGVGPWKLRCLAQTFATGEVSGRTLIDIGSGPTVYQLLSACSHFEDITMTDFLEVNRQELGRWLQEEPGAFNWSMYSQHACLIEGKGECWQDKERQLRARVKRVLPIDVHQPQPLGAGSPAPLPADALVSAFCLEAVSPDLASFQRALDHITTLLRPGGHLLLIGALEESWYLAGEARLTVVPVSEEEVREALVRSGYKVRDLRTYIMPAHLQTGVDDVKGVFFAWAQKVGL

[3] = target: Metallo-beta-lactamase type 2 (Klebsiella pneumoniae) (UniProt C7C422); assay: qHTS to identify inhibitors of the New Delhi Metallo-beta-lactamase (NDM): assay validation screen against the NCATS LOPAC Collection (AID 1794843); settings: NDM-1 enzyme, nitrocefin hydrolysis, absorbance 485 nm; series mostly up to 38.4 µM; note: potency is the fitted concentration of half-maximal effect
Metallo-beta-lactamase type 2 (Klebsiella pneumoniae), sequence (C7C422 whole entry, looked up): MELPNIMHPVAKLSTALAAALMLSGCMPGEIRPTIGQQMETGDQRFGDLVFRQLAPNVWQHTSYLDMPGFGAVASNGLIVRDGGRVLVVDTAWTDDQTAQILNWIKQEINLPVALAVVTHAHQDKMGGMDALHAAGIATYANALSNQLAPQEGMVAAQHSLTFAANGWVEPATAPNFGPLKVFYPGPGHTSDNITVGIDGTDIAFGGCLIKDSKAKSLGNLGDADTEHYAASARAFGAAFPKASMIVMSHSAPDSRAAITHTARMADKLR
Procedure, shortened: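 NDM-1 at 2 nM final in 50 mM HEPES pH 7.0 with 1 uM ZnSO4 and 0.01% Tween20 was preincubated with library compounds in DMSO. Nitrocefin (50 uM stock) was then added, and absorbance at 485 nm was read at the kinetic plateau.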

[4] = NCATS anti-infectives library activity on HEK293 viability as a counter-qHTS vs the C. elegans viability qHTS (AID 1745854); settings: HEK293 viability counter-screen; series mostly up to 83.3 µM; note: % is set by controls: 0 for no effect and ±100 for the full control effect
Procedure, shortened: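 Cytotoxicity counter-screen to a worm viability qHTS: CellTiter-Glo luminescence read 10 min after reagent addition. Compounds (final up to 41.7 uM, a 1:5 dilution series) incubated 24 hr at 37C with 1,500 HEK293 cells per well; digitonin control.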

[5] = NCATS anti-infectives library activity on the primary C. elegans qHTS viability assay (AID 1745855; calls by dose curve); settings: C. elegans worm area imaging, day 7; at 41.8 µM (top of the series) unless noted
Procedure, shortened: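 GFP read-out by 488 nm laser cytometry at day 0, 3 and 7, gated on object perimeter, area and peak intensity, scored viability of PE254-GFP-FLuc worms exposed to compound in S medium with bacterial capsules at 21 °C.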

| Compound | activity [1] | activity [2] | Potency [3] | outcome [4] | outcome [5] |
| --- | --- | --- | --- | --- | --- |
| Cn1c(=O)c2[nH]c(-c3ccc(S(=O)(=O)O)cc3)nc2n(C)c1=O | -17.8% | -5.47% | inactive |  |  |
| C=CCN1CCc2cc(O)c(O)cc2C(c2ccccc2)C1 (stereo not drawn) | -4.37% | -2.84% | inactive |  |  |
| N=C(N)SCCc1cnc[nH]1 | -8.2% | -8.19% | inactive |  |  |
| Fc1ccc(CN(C2=NCCN2)c2c(Cl)cccc2Cl)cc1 | -23.8% | -2.64% | inactive |  |  |
| CC[C@@H]1Cc2cc(O)ccc2C2=C1c1ccc(O)cc1C[C@H]2CC | -26.8% | -50.4% | inactive |  |  |
| CCN1C(=O)C=CC1=O |  |  | inactive | inactive | inactive [at 83.3 µM] |
| NC(=O)c1ccccc1 |  |  | inactive | inactive | inactive |
| O=C(O)C1=CC(=C(c2ccc(O)c(C(=O)O)c2)c2ccc(O)c(C(=O)O)c2)C=CC1=O | -4.1% | 2.52% | 1260 nM (active) |  |  |
| COc1cc(/C=C(\C#N)C(=O)c2ccc(O)c(O)c2)cc(I)c1O | -5.85% | 1.08% | inactive |  |  |
| Oc1cc(O)c2c(c1)O[C@H](c1ccc(O)c(O)c1)[C@@H](O)C2 | -7.72% | 7.68% | inactive | inactive | inactive |
| Brc1c(Br)c(Br)c2[nH]cnc2c1Br | -40.5% | -39.7% | inactive |  |  |
| N#C/C(=C\c1ccc(O)c(O)c1)C(=O)NCCc1ccccc1 | -37.9% | 0.462% | inactive |  |  |
| CC(O)C(O)[C@H]1CNc2nc(N)[nH]c(=O)c2N1 (stereo partly drawn) | -14.2% | -4.71% |  |  |  |
| CCN(CC)CCCCCCCCOC(=O)c1cc(OC)c(OC)c(OC)c1 | -0.607% | 0.819% | inactive |  |  |
| CC1CCN=C(N)S1 (stereo not drawn) | -17.8% | -0.769% | inactive |  |  |
| N#C/C(=C\c1ccc(O)c(O)c1)C(=O)NCCCNC(=O)/C(C#N)=C/c1ccc(O)c(O)c1 | -44.4% | -72.8% | inactive |  |  |
| CCCc1c(-c2ccc(O)cc2)nn(-c2ccc(O)cc2)c1-c1ccc(O)cc1 | -57.1% | -22% | inactive |  |  |
| NC/C=C\C(=O)O | -7.89% | 2.22% | inactive |  |  |
| C[C@H](NC(=O)/C(C#N)=C/c1ccc(O)c(O)c1)c1ccccc1 | -55.4% | -2.26% | inactive |  |  |
| CN(C)C(=O)/N=N/C(=O)N(C)C | -6.49% | -4.1% | inactive |  |  |
| CCCC[C@@]1(C2CCCC2)Cc2cc(OCC(=O)O)c(Cl)c(Cl)c2C1=O | -66.3% | 7.03% | inactive |  |  |
| N[C@H]1CONC1=O |  |  |  | inactive |  |
| CCCc1c(OCCCOc2ccc(OCC(=O)O)cc2)ccc(C(C)=O)c1O | -16.7% | 0.821% | inactive |  |  |
| C[C@@]1(C2CCCC2)Cc2cc(OCC(=O)O)c(Cl)c(Cl)c2C1=O | -45.2% | 5.32% |  |  |  |
| C[C@](Cc1ccc(O)c(O)c1)(NN)C(=O)O | -8.36% | 2.39% | inactive |  |  |
